# Screening results as filed in PubChem.
# Shown is part of a subset that was picked to be rich in hits.
# USP2a inh: USP2a (human) protease inhibition; O75604; USP2a enzymatic assay, qHTS inhibition; Potency, µM (doses to about 38.3 µM), most hits filed as inhibitors; 60,000 tested, 0.1% active; note: nearly all actives have a fitted effect of over 60% in size
#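 20 nM USP2 core + cpd, 30 min RT; add 20 nM Ub-PLA2/20 uM NBD C6-HPC; read Ex460/Em535 at 0 h and 2.5 h. Normalized to NEM; qHTS curve fit/classification.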
# Caspase-1 inhib: blocks human caspase-1 allosterically or competitively. 75,000 tested, 0.03% active. Caspase-1 enzyme, Ac-WEHD-AFC fluorogenic rate. P29466. Potency, µM (top dose mostly 57.5 µM), hits mostly inhibitors
# 15-hLO inh: blocks human 15-lipoxygenase activity. P16050. AID 887. Potency, µM (titrated, usually from 57.1 µM), hits mostly inhibitors. purified 15hLO-1, xylenol orange hydroperoxide absorbance. 74,000 tested, 1.4% active; note: nearly all actives have a fitted effect of over 55% in size
#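 40 nM 15hLO-1 + cpd, 15 min RT; start w/ 50 uM AA (final), 6 min RT; stop/detect w/ 200 uM XO + 300 uM Fe(II) in 50 mM H2SO4, 30 min; A573/A405. Buffer 25 mM Hepes pH 7.5, 0.01% Triton X-100. No-enzyme wells as negative control.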
# ALOX15B inhib: inhibitors of human 15-lipoxygenase 2 (ALOX15B). O15296. AID 881. Potency, µM (doses to about 57.1 µM), most hits filed as inhibitors. 110,000 tested, 0.56% active. purified 15hLO-2, xylenol orange hydroperoxide absorbance; note: nearly all actives have a fitted effect of over 60% in size
#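 Read-out: hydroperoxide product oxidises ferrous iron, measured as xylenol orange complex via the 573-to-405 nm absorbance ratio after 30 min. Reaction: 50 nM enzyme, 15 min compound preincubation, 45 uM arachidonic acid, 90 min RT, Hepes pH 7.5 with Triton X-100.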
# Casp7 inh: allosteric or competitive inhibitors of human caspase-7; P55210; recombinant caspase-7, Ac-DEVD-AFC fluorescence rate; Potency, µM (series often up to 57.5 µM), usual class: inhibitors; 75,000 tested, 0.02% active; active = well fitted inhibition curve with a large enough effect in the main read-out, with a control signal flat, not every such curve was filed as active; inconclusive = small, poorly fitted or top-dose-only effect, or a change in a side signal
# Numbers stand for hits; - = inactive; ? = inconclusive; . = not tested or not shown; ! = not active in a repeat; [ ] = dose if it differs, or a comment. Unless noted, calls come from the whole dose curve; as a rule, active = well fitted curve in the direction sought with a large enough effect; inconclusive = small, poorly fitted or top-dose-only effect, or another doubt; inactive = no such curve, though single readings can be large; an effect the other way counts as inactive or inconclusive.
SMILES,USP2a inh,Caspase-1 inhib,15-hLO inh,ALOX15B inhib,Casp7 inh
CCN1C(=O)/C(=C/N(C)c2ccccc2)OC1=S,-,-,7.94µM,-,-
NC(=O)C1=CN([C@@H]2O[C@@H](COP(=O)(O)OP(=O)(O)OC[C@@H]3O[C@H](n4cnc5c(N)ncnc54)[C@@H](OP(=O)(O)O)[C@@H]3O)[C@H](O)[C@@H]2O)C=CC1,-,-,-,-,-
Nc1ccc([N+](=O)[O-])c(N)c1,.,-,-,-,-
CN1CCc2c(sc3c2C(=O)NC(c2ccco2)N3)C1 (stereo not drawn),-,.,?,-,?
CCOC(=O)c1c(C)[nH]c(N=Nc2ccc(C)cc2C)c1C,.,.,.,-,.
O=C(CSc1nc2ccc(S(=O)(=O)N3CCOCC3)cc2[nH]1)N1CCOCC1,-,-,7.9µM,-,-
COc1ccc(C(=O)N2CCC[C@@]3(CCN(c4cccc(-c5ccccc5)c4)C3)C2)cc1,-,-,25.1µM,?,-
CC(C)(C)CC(C)(C)c1cc(O)c(O)c(CN2CCCCC2)c1,.,-[11.5 µM],0.398µM,?,-[11.5 µM]
COc1ccccc1CC(=N)N1C[C@@H]2C(=O)CCC(c3ccccc3)(c3ccccc3)[C@@H]2C1,.,-,-,-,-
CN(C)c1ccc(N/C=C/C(=O)c2ccccc2)cc1,-,-,?,?,-
O=C(O)[C@@H]1Cc2c([nH]c3ccccc23)[C@@H](CCCCO)N1,.,-[11.5 µM],-[11.4 µM],-[11.4 µM],-[11.5 µM]
Cc1ccc(NS(=O)(=O)c2ccc(NC(=O)c3ccc(Br)o3)cc2)c(C)c1,-,-,16µM,-[11.4 µM],-
N#Cc1cccc(-c2cc(NCc3ccccc3)ncn2)c1,-,-,-,-,-
Cn1c(SCc2cccnc2)nc2cccnc21,5µM,-,-,-,-
CC(C)(C)CC(C)(C)c1ccc(O)c(CN2CCN(CCC#N)CC2)c1,.,.,.,-,.
COCCNc1ncnc2ccc(-c3ccc(C(=O)N(C)C)cc3)cc12,-,-,-,-,-
Fc1ccc(-c2nnc3ccc(N4CCc5ccccc5C4)nn23)cc1,.,-,25.1µM,-,-
CC(=O)N(OCc1ccccc1)[C@@H]1c2cc(C#N)ccc2OC(C)(C)[C@H]1O,.,-,?,-,-
O=C(C1=C(O)C(=O)N(Cc2ccco2)C1c1cccnc1)c1cc2ccccc2o1 (stereo not drawn),-,-,15.8µM,-,-
Cc1nc(NC2CCCCC2)c2nc(-c3ccccc3)n(CCCN(C)C)c2n1,.,-,-,-,-
CCCCC#Cc1nc(N)c2ncn([C@@H]3O[C@@H](C(=O)NCC)[C@H](O)[C@@H]3O)c2n1,-,-,-,-,-
CCCn1c(CCC(=O)O)ccc1-c1ccc(F)cc1,-,-,7.94µM,-,-
CC(=O)Nc1nc(C)c(-c2csc(Nc3ccc(O)cc3)n2)s1,?,-,13µM,?,-
O=C(CC1N=C2c3ccccc3N=C(SCc3ccc(Cl)cc3)N2C1=O)NCc1ccco1 (stereo not drawn),-,-,25.1µM,-,-
COc1cccc(-c2nccc(NCc3ccccc3OC)n2)c1,-,-,25µM,-,-
SMILES,USP2a inh,Caspase-1 inhib,15-hLO inh,ALOX15B inhib,Casp7 inh
CC(=O)Nc1cccc(C(=O)Oc2cccc(C)c2)c1O,-,-,15.8µM,-,-
COc1ccc(/C=C/C2=CC3(C)CC2(C)C(c2ccc(OC)cc2)CC3=O)cc1 (stereo not drawn),.,-[11.5 µM],-[11.4 µM],.,-[11.5 µM]
Clc1ccccc1/C=N/c1cc(-c2ccccc2)nn1-c1ccccc1,.,.,.,-,.
O=C(Nc1ccc(S(=O)(=O)NCCc2ccccc2)cc1)c1ccc(Br)o1,-,-,-,-,-
Brc1ccc(-c2nn3c(-c4ccco4)nnc3s2)o1,-,-,20µM,-,-
CCOC(=O)OCC1OC(C#Cc2ccc(C(C)(C)C)cc2)C=CC1OC(=O)OCC (stereo not drawn),.,-[11.5 µM],-[11.4 µM],.,-[11.5 µM]
CCOC(=O)C1=C(O)/C(=C\c2cccc(OC)c2)N=C1C,.,.,.,-,.
Cc1ccccc1C(=O)NC(=S)Nc1sc2c(c1C#N)CCC(C)C2 (stereo not drawn),.,.,.,25µM,.
COc1ccc2c3c(ccc2c1)N[C@H](C(=O)O)CC3,.,-[11.5 µM],-[11.4 µM],-[11.4 µM],-[11.5 µM]
CCN(CC)CCNC(=O)CCn1c(=S)[nH]c2cc3c(cc2c1=O)OCO3,-,-,-,-,-
CCCCCCCC/C=C\CCCCCCCC(=O)NCCc1ccc(O)c(O)c1,-,-,4µM,?,-
